Data taken from the supplement of paper PMC6555819.

What follows are sequences tested on FXR:RXRa (NR concentration 270 nM, RXRa partner concentration 90 nM) (assay: PBM binding z-score (relative to random genomic background probes); higher = stronger binding; sequences stand for … in GC…GCGATTGACAGCGTAGAATGAAGG).
Procedure, shortened: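 Binding z-scores take random background probes as their reference. They come from custom Agilent 4×180K protein-binding microarrays incubated 1 h with ligand-free nuclear receptor dimers, with antibodies against each partner (one per run) detecting binding. Scanned fluorescence was regression-normalized.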
With TCATATAGGTAAACAGGTGAAACTCCGTAAGTTA the PBM binding z-score was 0.937.
TCTAGCAAGCCAGAGGGTCACTCAAGAGGTACGG was tested, and the PBM binding z-score was 0.763.
For ACAGACCGGTGAGTGAAGGTAACTCAGCTGGACG, the PBM binding z-score was -0.151.
Sequence CCGACTGGGGCAAGATTACCATAACGCACAGCCA has a PBM binding z-score of -0.454.
Work on GGAACGAGGGCAAAGTCGATAGCATCTGTCGACG yielded a PBM binding z-score of 0.356.
ACTATCAGTTGAGACGAGGGCAACCGATAGGTTG gave a PBM binding z-score of 0.189.
AATACACGGTCACTAGGCCAGAGTAGGTACGAAT gave a PBM binding z-score of 0.614.
TCTCGGAGGACACGAGAGGTCAGAGCTCGACATC showed a PBM binding z-score of 2.17.
In the case of ACAGACAGGTGATGAACGTAACTCAGGCTATCAT, the PBM binding z-score is reported as -0.0915.
ATACCAAGGTGATCGTGAGGTCGTTGTTACTAAC showed a PBM binding z-score of 1.57.
Work on GCTACCAGGCCATTTGGGTCACTCAATGACGGGC yielded a PBM binding z-score of 0.22.
TCGAGTCGGTTACCAATGGGGCATTCAGCTTTCT was tested, and the PBM binding z-score was -0.293.
TATCGGAGGACACGAAGGTCAGAGCTTTCCAGAG showed a PBM binding z-score of 1.17.
In the case of ATCGAAAGGTCGTTAGGTGAGTATACAGAAAGGC, the PBM binding z-score is reported as 3.98.
AGTCAAAGTTCATCTAGGTAACGTACGATATGCT showed a PBM binding z-score of 6.96.
For ACAGACAGGTGATTAAGGTAACTCAGGCTATCAT, the PBM binding z-score was 0.396.
With AGTCAAAGTTCACTAGGTAACGTATGATTCAGCT the PBM binding z-score was 4.96.
For TCTAATAGTTGAAGGGCAACCGACGAGTCCGTTT, the PBM binding z-score was 0.931.
Work on GCTAGCAGGCCTTTTGGGTCACTCAATGACGGGC yielded a PBM binding z-score of 0.126.
GCTTACGGGTCAAAGGTTATATCATGAATAGAAT was tested, and the PBM binding z-score was 7.77.
In the case of TCTAGTTGCTCACGGAGGTCACACACGACGGGTA, the PBM binding z-score is reported as 2.59.
CTCGAAAGATCGTGCTCAGGTGAGTATACCAAAC gave a PBM binding z-score of -0.102.
